# Data published in ChEMBL document CHEMBL3433997, “St. Jude Leishmania screening dataset” (2016).
# Values joined by “and” are separate entries in the source; they are usually repeats but may differ in a detail not shown here. Equal values may be shown once.
# Assays:
# Assay type in all cases: functional
# [1] = target: Solute carrier family 2, facilitated glucose transporter member 1 (Homo sapiens) (UniProt P11166); experiment: ST_JUDE_LEISH: Cytotoxicity at 2uM final concentration against transgenic Leishmania Mexicana promastigotes LmGLUT1 that are glucose transport deficient and complemented with the human glucose transporter GLUT1. Activity is measured by DNA content using SYBR green in vitro
# Sequence of Solute carrier family 2, facilitated glucose transporter member 1 (Homo sapiens) (P11166 whole entry): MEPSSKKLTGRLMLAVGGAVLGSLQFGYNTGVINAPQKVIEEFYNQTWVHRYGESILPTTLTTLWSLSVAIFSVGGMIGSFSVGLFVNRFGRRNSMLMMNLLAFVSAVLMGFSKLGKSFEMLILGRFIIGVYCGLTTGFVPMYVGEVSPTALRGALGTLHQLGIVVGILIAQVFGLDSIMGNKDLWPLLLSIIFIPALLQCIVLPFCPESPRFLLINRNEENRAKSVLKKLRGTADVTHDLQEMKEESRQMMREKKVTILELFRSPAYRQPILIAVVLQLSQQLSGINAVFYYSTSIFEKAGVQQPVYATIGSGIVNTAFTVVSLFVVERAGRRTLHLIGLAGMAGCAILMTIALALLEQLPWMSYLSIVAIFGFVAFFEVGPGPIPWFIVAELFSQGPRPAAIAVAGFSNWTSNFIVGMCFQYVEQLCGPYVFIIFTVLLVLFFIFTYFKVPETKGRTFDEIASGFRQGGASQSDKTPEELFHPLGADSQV
# [2] = target: Hexose transporter 1 (Plasmodium falciparum) (UniProt O97467); experiment: ST_JUDE_LEISH: Cytotoxicity at 2uM final concentration against transgenic Leishmania Mexicana promastigotes LmPfHT that are glucose transport deficient and complemented with the Plasmodium falciparum hexose transporter. Activity is measured by DNA content using SYBR green in vitro
# [3] = target: Glucose transporter (Leishmania mexicana) (UniProt O61059); experiment: ST_JUDE_LEISH: Cytotoxicity at 2uM final concentration against transgenic Leishmania Mexicana promastigotes LmGT2 that are glucose transport deficient and complemented with the L. Mexicana glucose transporter 2. Activity is measured by DNA content using SYBR green in vitro
SMILES,inhibition [1],inhibition [2],inhibition [3]
O=C(Cc1c[nH]cn1)Nc1cccc(-c2ccc(-c3nc4cc(F)ccc4[nH]3)cc2)c1,9.26%,10.1%,7.18%
Nc1nc(N)c2c(ccc3c2ccn3Cc2cccc3ccccc23)n1,97.3%,96%,88.4%
Cc1ccc(C)c2sc(N(CCCn3ccnc3)C(=O)c3ccco3)nc12,4.42%,5.62%,5.23%
N#Cc1ccc(C(=O)Nc2cccc(-c3ccc(CN4CCCC4)cc3)c2)cc1,11.4%,9.72%,9.04%
Oc1ccc(CN2CCC(NCc3cccc4ccccc34)CC2)cc1,12.4%,11.6%,9.93%
CN(C)Cc1cccc(-c2ccc(Nc3nccc(NCC(O)c4ccccc4)n3)cc2)c1 (stereo not given),2.6%,3.43%,3.53%
COc1ccc(NC(=O)[C@H](CC(C)C)Nc2cc(C)nc(NCCc3ccccc3OC)n2)cc1,1.28%,2.79%,0.24%
O=C(Nc1ccc(-c2nc3ccccc3[nH]2)cc1)c1ccc(N2CCOCC2)c([N+](=O)[O-])c1,-0.45%,-0.76%,-0.91%
COc1ccccc1CNC(=O)c1ccc(N2CCN(c3ccncc3)CC2)cn1,7.32%,2.84%,1.11%
O=C(Nc1ccc(-c2nc3ccccc3[nH]2)cc1)c1ccc([N+](=O)[O-])s1,5.3%,7.89%,3.02%
Cc1cccc2nc(-c3cccc(-c4cccc(NC(=O)C(C)CN5CCN(C)CC5)c4)c3)[nH]c12 (stereo not given),1.94%,1.44%,5.8%
NC1=NC(c2ccccc2)(c2cccc(O)c2)C(=O)N1CCCc1ccccc1 (stereo not given),10.4% and 2.82%,10.4% and 1.45%,6.85% and 0.63%
Cc1ccc2nc(C)cc(N/N=C/c3ccc([N+](=O)[O-])cc3)c2c1,104%,101%,104%
Cc1c(N=O)cc(C(C)(C)C)c(O)c1C(=O)Nc1ccc([N+](=O)[O-])cc1Cl,2.33%,5.18%,-0.56%
C[C@@H](N)C#Cc1cc2c(Nc3ccc(OCc4cccc(F)c4)c(Cl)c3)ncnc2s1,2.5%,4.76%,2.27%
Nc1nc(N)c2c3c(ccc2n1)NCCC3,-0.04%,0.47%,-0.59%
O=S(=O)(NCCN1CCCC1)c1ccc(-c2ccc(CNC3Cc4ccccc4C3)cc2)s1,5.8%,12.6%,1.34%
Oc1ccc(-c2nc3c4cc(I)ccc4c4ccc(I)cc4c3[nH]2)cc1,2.27%,-1.87%,-2.11%

SMILES,inhibition [1],inhibition [2],inhibition [3]
COc1cc(NCC(O)CNc2cc(OC)c3ccccc3n2)nc2ccccc12,33.2%,12.5%,4.93%
CCOc1c(CNCCCNc2cc(=O)c3ccccc3[nH]2)cc(I)cc1C(C)(C)C,-0.21%,1.18%,0.27%
CCOc1ccc(N2C(N)=NC(N)=NC2(C)C)cc1,4.38%,3.86%,4.06%
Cc1cccc2nc(-c3cccc(-c4cccc(CNC(C)C)c4)c3)[nH]c12,-0.63%,0.85%,0.35%
Cc1nc2nc(N)nc(N)c2c(C)c1Cc1ccc(C(N)=O)cc1,1.68%,1.64%,0.21%
O=C(C=Cc1ccccc1)Nc1ccc(C#CC=Cc2ccc(NC(=O)C=Cc3ccccc3)cc2)cc1,2.7%,2.84%,2.16%
COc1ccc2nccc([C@@H](O)CN3CCC(NCCOc4cccc(C(F)(F)F)c4Cl)CC3)c2c1,11.3%,12%,6.66%
CCC1CN(CCCn2c3ccccc3c3ccccc32)C(CC)CN1 (stereo not given),-0.46%,-0.59%,-0.18%
CCN(CC)CC(O)Cc1c2ccc([N+](=O)[O-])cc2nc2cc(OC)c(OC)cc12 (stereo not given),0.42%,1.89%,-1.11%
CC(C)(C)C/C=C\c1ccc(C(=O)NCC2CC2)cc1,6.73%,9.04%,3.76%
Cc1ccc(CNC(=N)NC(=O)c2nc(Cl)c(NCc3ccc(Cl)cc3)nc2N)c(C)c1,-0.6%,0.67%,1.11%
COc1cc(F)c2ncc(C#N)c(CCN3CCC(NCc4ccc5c(c4)OCCO5)CC3)c2c1,91.3%,95.1%,93.9%
COc1csc2cc(Br)ccc12,1.01%,1.16%,0.18%
O=S(=O)(NCCN1CCCC1)c1ccc(-c2cccc(CNCc3ccc(F)cc3)c2)cc1,1.16%,1.09%,-0.22%
Nc1nc(F)nc2nc[nH]c12,29.6%,29.2%,22%
COc1ccc2c(ccc3c2ncc2c(=O)n(-c4ccccc4)[nH]c23)c1,-1.88%,-1.2%,-0.76%
CC(C)(C)c1cc(Cl)cc(C(=O)Nc2cc([N+](=O)[O-])ccc2Cl)c1O,5.8%,4.84%,4.28%
